# LGR2 antag = inhibitors of bursicon-induced Drosophila LGR2 receptor cAMP signaling. HEK293 LGR2, CRE-luciferase, bursicon-stimulated, 4 h. 380,000 compounds, 0.35% hits. AID 720647. inhibition, % at 9.99 µM;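 active = drop in luminescence signal, shown as inhibition above about 50% in the replicate tests, limit read from the data, passing the limit was not always enough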;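 note: agonist challenge used bursicon conditioned medium at about half maximal strength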
# TROY NFkB inh = inhibitors of TROY-dependent NF-kB signaling. AID 1347056. inhibition, % at 10 µM. 360,000 compounds, 0.98% hits. Q293 LMP1-TROYcd NF-kB luciferase reporter, 4 h;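 active = compounds whose plate-normalised and pattern-corrected inhibition of the luciferase reporter signal at the single screening dose is 50% or more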
# HSP90 inh = inhibitors of HSP90 luciferase refolding in rabbit reticulocyte lysate; inhibition, % at 5.6 µM; luciferase refolding luminescence, 3 h; AID 1789; 290,000 compounds, 0.91% hits;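 active = inhibition above the screen-wide mean plus 3 SD, computed separately per campaign, cut at about 16% in these data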;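 note: 0% = DMSO wells and 100% = 60 µM geldanamycin wells; inhibitors lower the luminescence because luciferase stays unfolded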
# TWEAK-Fn14 inh = blocks TWEAK-Fn14 interaction in a reporter cell assay; AID 1159606; inhibition, % at 10 µM; TWEAK-stimulated Fn14 reporter cells, luciferase luminescence, 8 h; 360,000 compounds, 2% hits; in the data active = inhibition above about 50%
# Starred values were filed as active, the others as inactive; ? = inconclusive; · = no result given. Compounds with a hit are over-represented: about 2.2% of the library has one in this group of screens.
SMILES,LGR2 antag,TROY NFkB inh,HSP90 inh,TWEAK-Fn14 inh
C/C=C/c1cnc2c(c1)C(=O)N([C@@H](C)CO)C[C@H](C)[C@@H](CN(C)C(=O)C1CCC1)O2,-13,·,·,·
C[C@]12c3[nH]c4ccc(Cl)cc4c3CCN1C(=O)[C@@H](CC(=O)NCC13CC4CC(CC(C4)C1)C3)C[C@@H]2C(=O)N1CCCCC1,7,35,·,61*
CC(=O)N1N=C(c2ccc(Cl)cc2)CC1c1ccc([N+](=O)[O-])cc1 (stereo not drawn),-15,-15,-2,80*
C[C@@H]1CN([C@@H](C)CO)C(=O)c2cc(C#CCN(C)C)cnc2O[C@H]1CN(C)C(=O)Cc1cccnc1,9,·,·,·
COc1ccc(CCNC(=O)c2cc(C(=O)c3cc(Cl)ccc3O)cn(CCc3ccc(OC)cc3)c2=O)cc1,6,17,2,46
CC(=O)Nc1ccc2nc(NC(=O)c3cccs3)sc2c1,12,-13,8,40
C[C@@H]1CN([C@H](C)CO)C(=O)c2cc(NC(=O)Nc3ccc(C(F)(F)F)cc3)ccc2O[C@H]1CN(C)S(=O)(=O)c1ccccc1,1,29,·,55*
C=CCn1c(SCC(=O)Nc2sccc2C(N)=O)nc2ccc(Cl)cc2c1=O,·,49,0,73*
Cn1cc(C(=O)c2ccc(Cl)cc2Cl)cc1C(=O)N/N=C(\N)COc1ccc(Cl)cc1Cl,·,19,5,57*
NC(=S)n1[nH]c(-c2ccc([N+](=O)[O-])cc2)c(N=Nc2cccc(Cl)c2)c1=O,31,56*,2,72*
O=C(CN1C(=O)c2ccccc2S1(=O)=O)c1ccc(F)cc1,74*,73*,2,91*
COc1ccc(NC(=O)C#Cc2ccccc2)cc1OC,1,-3,-2,95*
CC(=NNc1nc2ccccc2o1)c1cc2ccccc2cn1,-72,-19,·,34
O=C(N/N=C/c1ccc2c(c1)OCO2)c1cc(-c2ccc(F)cc2)nc2ccccc12,-31,13,-1,6
C[C@@H]1CCCCO[C@H](CN(C)S(=O)(=O)c2cccs2)[C@H](C)CN([C@H](C)CO)C(=O)c2cc(NS(=O)(=O)c3ccccc3)ccc2O1,4,·,·,·
COc1ccc(C2NC(=O)NC(C)=C2C(=O)OC2CCCC(C)C2)cc1 (stereo not drawn),18,44,-5,73*
O=C1C=CC(=O)C(CNc2ccc(C(=O)OCc3ccccc3)cc2)=C1,9,41,·,107*
O=C(O)c1ccc(NC2=C/C(=N/S(=O)(=O)c3cccs3)c3ccccc3C2=O)cc1,?,60*,·,98*
COCCOC(=O)C1=C(C)NC2=C(C(=O)CC(C)(C)C2)C1c1ccc(N(C)C)cc1 (stereo not drawn),-13,-4,-1,-11
O=C(c1cnc(N2CCN(c3ccccn3)CC2)c2ccccc12)N1CCN(c2cccc(Cl)c2)CC1,-6,46,0,91*
CCC(=O)Nc1c(S(=O)(=O)c2ccccc2)c2nc3ccccc3nc2n1C(C)c1ccccc1 (stereo not drawn),1,73*,-2,50*
CN(C)S(=O)(=O)c1cccc(NC(=O)COc2ccccc2C(=O)Nc2ccccc2)c1,45*,39,·,51*
Cc1ccc(NC(=O)Nc2ccc(C(=O)N3CCOCC3)cc2)cc1,·,-23,-4,5
COc1cccc(S(=O)(=O)N2C[C@@H](O)COC[C@H]3O[C@@H](CC(=O)Nc4ccccc4)CC[C@@H]32)c1,-4,·,·,·
Fc1ccc(Nc2nc(N3CCOCC3)c3ccccc3n2)cc1,·,12,·,10
SMILES,LGR2 antag,TROY NFkB inh,HSP90 inh,TWEAK-Fn14 inh
COc1ccc(NC(=S)c2ccc3ccccc3n2)cc1,·,-29,2,-13
COc1cc(/C=N/NC(N)=S)cc(Br)c1OCc1ccccc1F,41,12,3,64*
CCCc1[nH]nc2c1C(C1CCCCC1)C(C#N)=C(N)O2 (stereo not drawn),·,7,2,55*
O=C(Nc1ccc(F)cc1)Nc1nnc(COc2ccccc2F)s1,28,57*,-3,21
CN(C)S(=O)(=O)c1cccc(NC(=O)c2ccncc2)c1,6,10,-4,7
C[C@H]1CN([C@@H](C)CO)C(=O)CCCn2nncc2CO[C@@H]1CN(C)C(=O)Nc1ccc(C(F)(F)F)cc1,3,·,·,·
O=C(c1c[nH]c2ccccc12)C(Cl)c1ccccc1 (stereo not drawn),21,13,1,79*
COCC(=O)N1CCCCN2[C@H](CO)[C@H](c3ccc(-c4ccc(F)cc4)cc3)[C@@H]2C1,15,·,·,·
CCC(=O)N[C@@H]1CC[C@H](CC(=O)NCc2ccccc2F)O[C@H]1CO,-3,·,·,·
CCOC(=O)c1ccc(Nc2nc(C)cc(C)n2)cc1,-19,-54,1,8
COC(=O)c1cccc(NC(=O)c2cc3ccccc3o2)c1,·,69*,16,102*
CC1=C(C(=O)OCc2ccc3c(c2)OCO3)C(c2ccccc2)NC(=O)N1 (stereo not drawn),33,59*,3,87*
O=C(O)COc1ccc2nsnc2c1Cl,·,18,-3,-3
COc1ccc2c(c1)c(CC(=O)NCc1cc([N+](=O)[O-])ccc1O)c(C)n2C(=O)c1ccc(Cl)cc1,3,62*,3,43
COc1ccccc1C=C1CCc2ccccc2C1=O,24,27,·,72*
CCCCc1c(C)c(C#N)c2[nH]c3ccccc3n2c1=O,·,52*,3,9
CCCCOc1ccc(/C=C/C(=O)OCC(=O)N2CC(=O)Nc3ccccc32)cc1OCC,19,43,9,68*
CCO/N=C(\N)c1[nH]ncc1Br,-13,-1,-1,12
O=c1c(Cc2ccccc2)c(O)c2cccc3c4c(n1c23)CCCC4,-8,54*,-1,-2
C[C@@H]1CN([C@@H](C)CO)C(=O)Cc2cc(NC(=O)Nc3ccc(F)cc3)ccc2O[C@H]1CN(C)CC1CCCCC1,-7,·,·,·
O=S(=O)(Nc1ccc(O)c2ccccc12)c1cccs1,-37,28,8,82*
CO[C@H]1CN(C)C(=O)c2ccc(NC(=O)C3CC3)cc2OC[C@@H](C)N(Cc2cncnc2)C[C@H]1C,4,·,·,·
CSc1nnc(NC(=O)c2nc(S(=O)(=O)Cc3ccccc3)ncc2Cl)s1,-16,26,5,98*
Cc1ccc(S(=O)(=O)N(C)C[C@@H]2OCCCC[C@H](C)Oc3ccc(NC(=O)c4ccncc4)cc3C(=O)N([C@@H](C)CO)C[C@H]2C)cc1,-14,·,·,·
O=C(NC(NC(=S)Nc1c(Cl)cc(Cl)cc1Cl)C(Cl)(Cl)Cl)OCc1ccccc1 (stereo not drawn),31,37,-3,38
SMILES,LGR2 antag,TROY NFkB inh,HSP90 inh,TWEAK-Fn14 inh
Cc1cc(NC(=O)c2ccc(Cn3cc([N+](=O)[O-])cn3)o2)no1,-4,11,0,3
O=S(=O)(Nc1ccc2c(c1)OCCO2)c1cccs1,8,74*,9,90*
CO[C@H]1CN(C)C(=O)c2cccc(C#N)c2OC[C@@H]2O[C@H](CC[C@H]2OC)CCN(C)C(=O)[C@H]1C,-11,·,·,·
Cc1c(C(=O)Nc2ccc(F)cc2)oc2ccc(S(=O)(=O)N3CCC4(CC3)OCCO4)cc12,·,34,1,54*
CCOC(=O)/C(C#N)=C/C=C1/C=CC=CN1C,·,-22,5,-17
COC(=O)c1c(C)oc2ccc(N(C(=O)c3ccncc3)S(=O)(=O)c3ccc(C)cc3C)cc12,15,66*,-4,80*

# From PubChem
